# Bioassay records (PubChem BioAssay)
# PNC inhibitor: High Content Assay for Compounds that inhibit the Assembly of the Perinucleolar Compartment. PC3M PTB-GFP, PNC prevalence imaging, 16 h; active compounds read low. activity change (PNC), negative = inhibition, % at 10 µM. actives 3.1% (n = 140,000). AID 2417, 2010;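 active means readout at or below -70, meaning at least 70% loss of cells showing the perinucleolar compartment, a nuclear body marking cancer cells; inconclusive means readout between -30 and a set limit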;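 further: plate controls were DMSO wells for no effect and camptothecin positive control wells for full effect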
#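 Read-out is percentage of cells bearing a perinucleolar compartment, from automated 20x imaging of fixed, Hoechst-stained PC3M PTB-GFP cells. Cells were seeded 4 h, then exposed 16 h to compound (23 nl of library stock) in duplicate plates.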
# GLA spleen mod: qHTS Assay for Inhibitors and Activators of Human alpha-Galactosidase From Spleen Homogenate. Alpha-galactosidase A (Homo sapiens), P06280. human spleen homogenate, 4MU-alpha-Gal fluorescence, 40 min. Potency, µM (series often up to 80 µM), for the others: top-dose activity change, negative = inhibition, hits mostly inhibitors. actives 0.008% (n = 240,000). AID 2107, 2009;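 further: potency means the concentration at half of the fitted maximal effect; 0% = enzyme with vehicle and -100% = no enzyme basal signal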
#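 Fluorogenic readout (Ex 365/Em 440 nm) of 4-methylumbelliferone released from 1 mM 4-MU-alpha-galactoside by spleen homogenate, 40 min at 37C, pH 5.0. Data normalized to no-enzyme and enzyme controls; Hill-equation AC50 from compound titrations.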
# HPGD block: qHTS Assay for Inhibitors of HPGD (15-Hydroxyprostaglandin Dehydrogenase); 15-hydroxyprostaglandin dehydrogenase [NAD(+)] (Homo sapiens), P15428; purified HPGD, NADH fluorescence kinetic, PGE2 substrate; Potency, µM, without a hit: at the top dose activity change, negative = inhibition, usual class: inhibitors; actives 4.3% (n = 150,000); AID 894, 2007; active means well fitted inhibition curve with a large enough effect, not every such curve was filed as active; inconclusive means small, poorly fitted or top-dose-only effect, or another doubt; inactive means no such curve, though single readings can be large or run the other way; further: potency means the concentration at half of the fitted maximal effect
# Target sequence (P15428 whole entry, looked up): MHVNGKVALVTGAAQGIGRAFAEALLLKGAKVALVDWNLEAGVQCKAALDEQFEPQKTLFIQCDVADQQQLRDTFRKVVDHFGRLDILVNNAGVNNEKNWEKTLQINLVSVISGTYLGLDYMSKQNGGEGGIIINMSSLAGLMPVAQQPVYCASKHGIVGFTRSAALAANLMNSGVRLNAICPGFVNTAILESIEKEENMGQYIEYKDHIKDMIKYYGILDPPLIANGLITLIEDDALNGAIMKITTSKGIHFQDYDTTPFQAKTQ
#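 20 nM HPGD preincubated 15 min at room temperature with compound in 50 mM Tris-HCl pH 8, 0.01% Tween 20. Started with 1 mM NAD+ and 30 uM prostaglandin E2; NADH fluorescence (360/450 nm) read 5 times over 30-s intervals, last minus first.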
# ALDH1A1 block: qHTS Assay for Inhibitors of Aldehyde Dehydrogenase 1 (ALDH1A1); Aldehyde dehydrogenase 1A1 (Homo sapiens), P00352; Purified ALDH1A1, NADH fluorescence, propionaldehyde substrate; Potency, µM (doses to about 75.3 µM), for inactives: at the top dose activity, negative = inhibition, hits mostly inhibitors; actives 7.3% (n = 220,000); active means well fitted inhibition curve with a large enough effect, not every such curve was filed as active; inconclusive means small, poorly fitted or top-dose-only effect, or another doubt; inactive means no such curve, though single readings can be large or run the other way;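 further: potency means the concentration at half of the fitted maximal effect; plate controls were no enzyme wells and a reference inhibitor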
# Target sequence (P00352 whole entry, looked up): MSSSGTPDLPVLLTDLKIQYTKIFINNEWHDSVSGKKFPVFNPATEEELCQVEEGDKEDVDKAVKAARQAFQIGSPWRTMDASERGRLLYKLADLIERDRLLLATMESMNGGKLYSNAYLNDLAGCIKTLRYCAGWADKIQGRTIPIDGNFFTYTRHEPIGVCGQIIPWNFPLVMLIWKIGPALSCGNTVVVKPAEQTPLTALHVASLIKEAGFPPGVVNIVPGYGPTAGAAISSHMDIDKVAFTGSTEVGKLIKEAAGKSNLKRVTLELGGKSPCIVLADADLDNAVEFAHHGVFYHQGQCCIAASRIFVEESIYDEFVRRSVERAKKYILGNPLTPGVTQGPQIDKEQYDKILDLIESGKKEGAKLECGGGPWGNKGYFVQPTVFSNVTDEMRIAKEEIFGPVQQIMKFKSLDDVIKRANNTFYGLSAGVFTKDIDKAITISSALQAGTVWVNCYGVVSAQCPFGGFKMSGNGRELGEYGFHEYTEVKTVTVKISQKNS
# GLA inh pH 4.5: qHTS Assay for Inhibitors of Human alpha-Galactosidase at pH 4.5. purified enzyme, 4-MU-alpha-Gal fluorescence, pH 4.5. AID 1467, 2008. 230,000 tested, under 10 active. Alpha-galactosidase A (Homo sapiens), P06280. activity change, negative = inhibition, % at 105 µM;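 further: 0% = full activity with enzyme and -100% = basal without enzyme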
# ALOX12 inhib: qHTS Assay for Inhibitors of 12-hLO (12-human lipoxygenase). actives 0.12% (n = 150,000). purified 12-hLO, xylenol orange hydroperoxide absorbance. Potency, µM (titrated, usually from 57.1 µM), inactives show at the highest dose activity change, negative = inhibition, actives largely listed as inhibitors; further: potency means the concentration at half of the fitted maximal effect; nearly all actives have a fitted effect of over 55% in size
#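 Hydroperoxide formation by human 12-lipoxygenase from 40 uM arachidonic acid was followed colorimetrically via ferric-xylenol orange complex, using the 573/405 nm absorbance ratio. Enzyme concentration was 150 nM, with 30 min reaction at room temperature.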
# Numbers without * were called inactive; ? = inconclusive; . = not tested or not shown; [ ] = remark or other dose. In the library only some 10% were active in any assay of this set; here they are far more common. Unless noted, the call rests on the fitted dose curve; in most records, active means well fitted curve in the direction sought with a large enough effect; inconclusive means small, poorly fitted or top-dose-only effect, or another doubt; inactive means no such curve, though single readings can be large; an effect the other way counts as inactive or inconclusive. Unless noted, on the % scale 0 is the no-effect control and ±100 the full control effect.
SMILES,PNC inhibitor,GLA spleen mod,HPGD block,ALDH1A1 block,GLA inh pH 4.5,ALOX12 inhib
CCOC(=O)CC(=O)CSc1ncnc2c1cnn2-c1ccccc1,3.4,-4.9%,-18.6%,22.4µM*,-6.1,-13.7%
O=[N+]([O-])c1cccc(C(=S)N2CCCC2)c1,.,1.4%,.,-14.0%,-18.9,.
O=c1cc(N2CCCCC2)c(-c2ccccc2)nn1Cc1c(Cl)cccc1Cl,59.4,6.8%,-12.4%,?,10.7,5.5%
O=C(CSc1nnc(NC(=O)c2ccccc2Cl)s1)Nc1ccc2c(c1)oc1ccccc12,-22.9,-5.8%,-6.1%,17.8µM*,-3.4,0.5%
O=C(CN1CCSCC1)N/N=C/c1ccccc1F,-10.7,4.0%,-22.7%,?,8.7,-5.5%
CN(C)c1ccc(C(CC(=O)O)NC(=O)c2ccc(Cl)cc2)cc1 (stereo not drawn),-2.2,3.0%,-11.5%,17.8µM*,-2.3,10.9%
CCOC(=O)C(C)Oc1cccc2c(=O)n(CC(=O)N3CCCc4ccccc43)ccc12 (stereo not drawn),6.0,-5.0%,?,20µM*,-4.1,0.2%
O/N=C/c1cc(Br)cc(Br)c1OCc1ccccc1,17.2,-2.8%,14.1µM*,11.0%,0.5,-9.1%
Cc1ccc(NC(=O)CN(C)C(=O)COc2cccc3cccnc23)cc1,43.1,1.9%,-2.9%,0.4%,-0.2,-0.3%
NC[C@@H]1O[C@@H](O[C@H]2[C@H](O)[C@H](O[C@@H]3O[C@H](CO)[C@@H](O)[C@H](N)[C@@H]3O)[C@@H](N)C[C@H]2N)[C@H](N)C[C@@H]1O,.,2.3%[29.1 µM],1.1%,5.2%[20.9 µM],1.9,0.4%[25.6 µM]
NC(=O)c1cc2ccncc2c2ccccc12,.,8.0%,.,.,-2.7,.
O=C(Nc1ccccc1)C1=C[C@@H](C2CCCCC2)C[C@@H](OCc2ccc(CO)cc2)O1,.,8.9%,.,4.47µM*,-7.4,.
CN(C)c1ccc(NC(=O)CSc2nnc(-c3cccs3)n2Cc2ccco2)cc1,31.6,-5.1%,-11.0%,17.8µM*,-4.5,4.6%
O=C(NCCc1ccccn1)c1cc(-c2ccccc2Cl)nc2ccccc12,-24.8,2.4%,-19.7%,-6.9%,4.7,-3.3%
CC(C)[C@H](NC(=O)OC(C)(C)C)[C@@H](O)CC(=O)C(C)(C)C,.,4.1%[17.5 µM],.,7.1%[13.5 µM],.,.
COc1cccc(-c2nnc(SCC3CNC(=O)O3)n2-c2ccc(Cl)cc2)c1 (stereo not drawn),81.4,6.9%,.,0.631µM*,-0.5,-0.5%
COc1ccc2sc(NC(=O)CC(C)C)nc2c1,24.3,-6.5%,-24.3%,25.1µM*,0.4,-15.1%
CN(C)c1ccnc(NCc2ccccc2)c1C#N,?,3.6%,14.1µM*,?,-5.9,-2.6%
CCCC(C)c1nnc(NC(=O)c2cc(C(=O)OC)cc([N+](=O)[O-])c2)s1 (stereo not drawn),41.0,-3.9%,11.2µM*,7.94µM*,-4.1,-2.4%
c1ccc(Cc2nnc3sc(-c4ccc5c(c4)OCCO5)nn23)cc1,35.6,5.7%,?,?,1.4,3.9%
CCS(=O)(=O)c1ccc(O)c(NC(=O)c2cc(OC)c(OC)c(OC)c2)c1,?,2.1%,-17.4%,15.8µM*,1.6,4.1%
Cc1[nH]c(=O)[nH]c(=O)c1CSCC(=O)OCC(=O)Nc1ccccn1,.,3.5%,.,.,0.7,.
CCn1nnnc1SCC(=O)NCc1ccc2c(c1)OCO2,2.7,1.1%,-11.4%,-8.7%,-4.5,-9.3%
Cc1nn(C)c(C)c1S(=O)(=O)N(CC(=O)N1CCc2ccccc2C1)c1ccc(C(C)C)cc1,32.0,1.4%,-4.9%,11.2µM*,-11.6,-9.7%
Fc1ccc(NCc2nnc(SCc3nnc(-c4ccccc4)o3)n2Cc2ccccc2)cc1,-13.8,-1.7%,28.2µM*,-13.5%,4.1,-6.7%
SMILES,PNC inhibitor,GLA spleen mod,HPGD block,ALDH1A1 block,GLA inh pH 4.5,ALOX12 inhib
C/C(CC/C(C)=N/O)=N/O,.,.,-5.2%,18.6%[13.5 µM],.,-3.0%[11.4 µM]
Cc1c(C(=O)N2CCCCC2)sc(NC(=O)C(C)C)c1C#N,22.4,-2.8%,12.6µM*,2.8%,-3.8,-1.1%
O=C(O)[C@@H]1CCCN[C@H]1C(=O)O,.,.,.,.,.,-2.0%
Cc1cccc(NC(=O)C2CC(=O)n3cnnc3S2)c1 (stereo not drawn),11.5,7.0%,10µM*,0.708µM*,-3.5,-3.5%
COC(=O)c1ccc(CCc2cc(O)ccc2O)cc1,.,.,0.398µM*,0.631µM*,.,3.55µM*
CCOC(=O)C1=C(C)Nc2ccccc2N=C1NC(=O)/C=C/c1ccc(OC)cc1OC,.,-14.3%,.,20µM*,-4.1,.
Nc1nnc(SCCCC(=O)c2ccc(F)cc2)s1,50.6,-2.7%,-29.9%,?,5.5,-0.3%
COc1cccc(-c2ccc3ncnc(NCc4cccnc4)c3c2)c1,.,-2.5%,.,?,.,.
FC(F)(F)c1ccccc1-c1cc(NCc2cccnc2)ncn1,.,-2.4%,.,12.1%,.,.
Cc1cccc(N2CC(C(=O)Nc3nnc(SCC(=O)Nc4nccs4)s3)CC2=O)c1 (stereo not drawn),12.4,-2.2%,-7.6%,2.3%,-2.2,-0.5%
COc1ccc(-c2nc(CSCC(=O)N3CCN(C(=O)c4ccco4)CC3)c(C)o2)cc1OC,?,3.2%,-16.2%,20µM*,-12.5,-3.1%
COc1ccc(S(=O)(=O)N2CCCC(C(=O)NCCC(C)C)C2)cc1 (stereo not drawn),.,-4.1%,.,-1.1%,0.3,.
c1ccc2c(N3CCNCC3)nc(-c3ccc4c(c3)OCO4)nc2c1,.,-4.9%,-29.0%,?,1.1,-7.1%
Cn1c(=O)c(-c2cccs2)nc2cnc(N3CCNCC3)nc21,.,7.7%,.,?,.,.
COc1ccc(NC(=O)CSc2nc3c(c(=O)n2-c2ccc(F)cc2)SCC3)cc1,?,2.6%,-5.2%,?,-0.3,0.3%
O=C(O)c1cc(O)c2c(c1)[C@H]([C@H]1c3cc(C(=O)O)cc(O)c3C(=O)c3c(O[C@@H]4OC(CO)C(O)C(O)C4O)cccc31)c1cccc(O[C@@H]3OC(CO)C(O)C(O)C3O)c1C2=O (stereo partly drawn),.,?,7.94µM*,-9.6%,-11.9,-3.1%
COc1cccc(Nc2ncc3nc(-c4ccc(Cl)cc4)c(=O)n(C4CC4)c3n2)c1,.,-8.4%,.,?,.,.
O=S(=O)(Nc1ncccn1)c1ccc(NC(=S)Nc2ccc(Cl)cc2)cc1,.,-4.0%,.,10µM*,-11.3,.
CCN(CC)c1ccc(N=Cc2cc(Br)ccc2O)cc1,.,1.8%,.,7.94µM*,-5.8,.
O=[N+]([O-])c1ccc(N2CCCC2)cc1N1CCCC1,-27.4,4.2%,-15.2%,14.1µM*,-1.9,-8.7%
